# Compound activity from PubChem BioAssay.
# The list is not random: actives were taken first. Their share in the collection is about 21%.
# CHX counter – Cycloheximide Counterscreen for Small Molecule Inhibitors of Shiga Toxin; cell reporter, cycloheximide protein synthesis inhibition counterscreen; hit rate 12% among 300,000; AID 2314, 2010; max response, %; in the data active = max response mostly above about 13%, no sharp cut-off; inactive = mostly below about 14%; also: read at 38.3 µM for the half of the compounds with a filed dose; 0% is about no effect
# Shiga inhibitor – A qHTS for Small Molecule Inhibitors of Shiga Toxin | Vero cells, Shiga toxin protein synthesis inhibition reporter | inhibition, % at 38.7 µM | hit rate 9.2% among 290,000; in the data active = inhibition mostly above about 28%, no sharp cut-off; inactive = mostly below about 43%; also: 0% is about no effect
# Pf growth 96h – Primary qHTS for delayed death inhibitors of the malarial parasite plastid, 96 hour incubation; P. falciparum luciferase reporter growth, 96 h; hit rate 6.9% among 320,000; AID 504834, 2011; Potency, µM (titrated, usually from 28.7 µM), for the others: at the highest dose activity change, negative = inhibition, most hits filed as inhibitors; also: potency is read from the fitted curve at half-maximal effect; % is scaled to controls: 0 for no effect and ±100 for the full control effect
#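 Erythrocytes infected with luciferase-expressing P. falciparum were dispensed at 2% hematocrit and 0.05% parasitemia (final), then incubated with compounds 96 hours at 37 C in 5% CO2. Luminescence after detection reagent addition reported growth.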
# Pf growth 48h – Primary qHTS for delayed death inhibitors of the malarial parasite plastid, 48 hour incubation | P. falciparum luciferase growth in erythrocytes, 48 h | Potency, µM (top dose mostly 28.7 µM), without a hit: at the highest dose activity change, negative = inhibition, actives largely listed as inhibitors | hit rate 5.9% among 310,000 | AID 504832, 2011; also: potency is read from the fitted curve at half-maximal effect; % is scaled to controls: 0 for no effect and ±100 for the full control effect
#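 Luciferase-expressing P. falciparum in infected erythrocytes (2% hematocrit, 0.1% parasitemia final) in RPMI 1640/0.5% Albumax were exposed to compound for 48 hours at 37 C, 5% CO2; growth read as luminescence.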
# HCV inhibitor – qHTS Assay for Inhibitors of Hepatitis C Virus (HCV). Huh7.5.1 HCVcc-Cre infection, luciferase reporter, 44 h. Potency, µM (doses to about 41.8 µM), for inactives: at the highest dose activity change, negative = inhibition, most hits filed as inhibitors. hit rate 3.4% among 340,000. AID 651820, 2012; also: potency is read from the fitted curve at half-maximal effect; % is scaled to controls: 0 for no effect and ±100 for the full control effect
#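 Whole-lifecycle infectious HCVcc-Cre system; cells 1,000/well, compound then virus (~0.5 moi) added 4 h after plating, 44 h culture. Luciferase read 15 sec following 15 min substrate incubation, room temp.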
# AMA1-RON2 inh – qHTS for Inhibitors of AMA1-RON; Towards Development of Antimalarial Drug Lead: Primary Screen. Plasmodium falciparum AMA1 (3D7) - RON2 peptide interaction. AlphaScreen AMA1-biotinylated RON2 peptide binding. Potency, µM (titrated, usually from 58.2 µM), for the others: top-dose activity change, negative = inhibition, most hits filed as inhibitors. hit rate 0.2% among 360,000. AID 720542, 2013;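 also: potency is read from the fitted curve at half-maximal effect; 0% = vehicle wells and -100% = peptide control; nearly all actives have a fitted effect of over 45% in size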
#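 AMA1 (3D7) with his tag at 25 nM final met compounds first, then biotinylated RON2 peptide at 25 nM; detection used donor plus acceptor beads, 10 µg/mL apiece, read by AlphaScreen after 30 min at room temperature.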
# * = called active by the depositor; ? = inconclusive; / = no result shown; + = active, no number; [ ] = dose if it differs, or a comment. Unless noted, calls follow the shape of the dose curve; as a rule, active = well fitted curve in the direction sought with a large enough effect; inconclusive = small, poorly fitted or top-dose-only effect, or another doubt; inactive = no such curve, though single readings can be large; an effect the other way counts as inactive or inconclusive.
SMILES,CHX counter,Shiga inhibitor,Pf growth 96h,Pf growth 48h,HCV inhibitor,AMA1-RON2 inh
O=C(NC1=NCCS1)c1cccc(F)c1,/,/,/,/,6.4%,17.5%
Cc1cc(-c2ccccc2)c2c(=O)n(-c3ccccc3)[nH]c2n1,1.5,-6.8,0.0037µM*,38.3%,-4.2%,-1.9%
NCCNc1ccc([N+](=O)[O-])c(Sc2nc3ccccc3[nH]2)c1,-3.6,2.7,13.1µM*,?,-4.2%,-13.2%
C(#CC1CCCC1)c1ccc2c(c1)COc1c3ccccc3nn1-2,14.0*,90.8*,72.3%,132.3%,8.8%,-5.9%
COCCNC(=O)C1(C)CCCN(C(=O)c2ccc(OC)c(OC)c2)C1 (stereo not drawn),/,/,/,/,/,1.2%
CN1C(=O)NC(=O)/C(=C\C=C\c2ccccc2[N+](=O)[O-])C1=O,24.0*,30.7,139.5%,14.6%,?,-4.5%
COc1ccc2c(c1OC)C(=O)OC2CC(=O)O (stereo not drawn),-1.1,-10.4,/,25.6%,21.1%,0.0%
Cc1ccc([C@@H]2CC(=O)[C@@H]3CN(S(=O)(=O)c4ccc(C)cc4)[C@H](c4cccc(Cl)c4)C[C@@H]3N2S(=O)(=O)c2ccc(Cl)cc2)cc1,/,/,/,/,/,-3.5%
CCCCCCCC(=O)OCC(O)CO (stereo not drawn),4.1,17.6,-11.0%,8.0%,2.9%[8.37 µM],2.1%
COc1ccc(C(C(=O)NC2CCCCC2)N(C(=O)CCl)c2ccc(C)cc2)cc1 (stereo not drawn),5.2,9.7,67.4%,-8.4%,0.562µM*,12.1%
Cc1cc(Br)c2c(c1)=C(c1sc(N3CCCCCC3)nc1O)C(=O)N=2,16.9*,63.3*,23.4%,?,3.0%,0.0%
CSc1cccc(NC(=O)c2ccccn2)c1,37.5*,103.2*,367.6%,326.9%,/,/
O=C(COC(=O)C1CCN(S(=O)(=O)c2cccs2)CC1)NCc1ccc(F)cc1,1.2,-5.3,42.0%,26.6%,13.2%,4.5%
CCCOc1ccc(C(=O)NCCC(=O)NCCCC(=O)O)cc1,-1.6,15.8,-22.8%,1.4%,?,-15.7%
O=C(CCC(=O)Nc1ccccc1Cl)NNC(=S)Nc1ccccc1C(F)(F)F,-1.7,-11.0,2.08µM*,18.4%,19.6%,26.4%
COc1ccc(S(=O)(=O)N2CCOCC2)cc1NS(=O)(=O)c1ccc(F)c(F)c1,/,/,/,/,7.0%,-5.3%[11.6 µM]
O=C(Nc1cccc(Cl)c1)OCc1cnc(Cl)s1,14.1*,31.2,/,17.8%,15.5%,14.1%
CNC(=O)C1Cc2ccccc2CN1S(=O)(=O)c1cccs1 (stereo not drawn),-2.4,-15.2,21.8%,-2.3%,15.0%,3.7%[2.32 µM]
CCOCCCN(C(=O)c1snc(C(N)=O)c1N)C(C(=O)NCCC(C)C)c1ccc(Cl)cc1 (stereo not drawn),0.4,8.8,7.4%,?,-5.8%,-3.8%
O=C(C1CCCN1S(=O)(=O)c1ccc(Cl)cc1)N1CCN(c2ccccc2)CC1 (stereo not drawn),/,/,/,/,17.2%,10.3%
Clc1ccc2nc(CSc3nnc(-c4c[nH]c5ccccc45)o3)cn2c1,/,/,/,/,4.8%,9.2%
CN(C)c1ccc(/C=C(/C#N)C(=O)NCc2ccccc2)o1,59.4*,30.9,41.7%,85.7%,-20.3%,-12.3%
O=C(CSc1nnc2c(n1)[nH]c1ccc(F)cc12)NC1CC1,-4.4,13.6,3.29µM*,20.5%,6.1%,12.7%
COc1ccc(CC(=O)N2CCc3ccccc32)cc1,31.5*,79.5*,-23.4%,127.4%,-16.0%,6.0%
CCOC(COC(=O)c1ccccc1C(=O)O)c1ccccc1 (stereo not drawn),/,/,/,/,/,9.1%
SMILES,CHX counter,Shiga inhibitor,Pf growth 96h,Pf growth 48h,HCV inhibitor,AMA1-RON2 inh
O=[N+]([O-])c1cc2cccnc2c2ncccc12,-0.9,18.3,9.28µM*,4.65µM*,?,126.0%
COc1ccc(NC(=O)c2ccco2)cc1NC(=O)c1cccc(F)c1,-3.9,5.2,?,1.4%,-22.8%,-3.6%
COc1cccc(-n2c(SCC(=O)O)nnc2-c2cccnc2)c1,-1.1,-4.7,?,16.4%,6.5%,-0.1%
CS(=O)(=O)c1ccc(Sc2nc3ccccc3s2)c([N+](=O)[O-])c1,9.1,-6.1,?,13.1µM*,?,-19.5%
O=C1c2sc3nc4n(c(=O)c3c2CCC1Br)CCCCC4 (stereo not drawn),31.4*,52.6*,9.28µM*,?,11.1%,5.8%
O=C(N/N=C/c1ccc(O)c(O)c1)c1ccc(CSc2cccc3cccnc23)cc1,3.0,-22.2,/,0.1%,15.8µM*,41.4%
CNC(=O)CSc1nnc(-c2ccco2)n1-c1cc(C)ccc1C,1.5,-11.1,11.7µM*,-13.9%,4.9%,-5.4%
CCOC(=O)C1(C)CCN1C(=O)Cc1ccc(OC)cc1 (stereo not drawn),/,/,/,/,/,-4.7%
CN(CCOc1ccccc1Cl)Cc1ccccc1,13.4*,/,4.5%,33.0%,-0.4%,?
CC(C)c1ccccc1NC(=O)C1CC(=O)N(C2CCCC2)C1 (stereo not drawn),-1.0,-11.8,7.7%,-8.7%,12.5%,-0.2%
COC(=O)Nc1ccc2c(c1)N(C(=O)CCCl)c1ccccc1S2,-0.8,-13.2,-18.4%,7.0%[0.00184 µM],?,-4.2%
COc1cccc(S(=O)(=O)N(C)C[C@H]2OCc3cnnn3CCCC(=O)N([C@@H](C)CO)C[C@H]2C)c1,/,/,/,/,/,-4.3%
O=S1(=O)N[C@@H](CC2=CCCCC2)C2CCCCC2O1 (stereo partly drawn),1.1,-4.2,40.4%,29.1%,39.4%,4.9%
O=C(CNc1ccc(F)cc1)N/N=C1\CCc2ccccc21,12.7,50.6,-23.5%,?,-13.4%,32.1%
CCc1nn(-c2cc(Cl)ccc2OC)c2c1C(=O)CCC2,-3.4,16.2,?,5.2%,14.1µM*,-9.5%
O=C(NCCCN1CCN(CCCNC(=O)c2ccc3c(c2)OCO3)CC1)c1ccc2c(c1)OCO2,-1.1,-11.7,/,-9.2%,0.2%,5.0%
Cc1nnc2n(C3CCCCC3)c(=O)c3c4c(sc3n12)CCC4,-2.1,-20.2,3.29µM*,-1.7%,/,/
O=C(NC(C(=O)c1ccccc1)n1c(=O)cc[nH]c1=S)c1ccccc1 (stereo not drawn),15.8*,+,-68.2%,17.7%,-2.7%,6.0%
Cc1sc2nc(C3CC3)nc(SCC(=O)NCc3ccco3)c2c1C,25.1,21.2,18.1%,-18.5%,1.8%,14.4%
